Assay [1] in a line: qHTS assay for environmental chemicals that activate the Aryl hydrocarbon Receptor (AhR) signaling pathway (AID 651777). Note: % of control where 0% means no effect; nearly all actives have a fitted effect of over 15% in size. The settings on record: 1A2-DRE human hepatoma cells, luciferase, 24 h; activation: stronger effect = higher value. In a few lines: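 AhR activation is scored as a rise in luciferase from a stable DRE–CYP1A2 promoter construct in human hepatoma cells. Treatment lasts 24 hr at 37 C; detection uses One-Glo after 30 min at room temperature.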
(In general: Quantitative high-throughput screening tests each substance at several concentrations.)

The target in assay [2] is Peroxisome proliferator-activated receptor alpha (Homo sapiens) (UniProt Q07869). The experiment in a line: qHTS assay for small molecule agonists of the peroxisome proliferator-activated receptor alpha (PPARalpha) signaling pathway (AID 651778). Note: % of control where 0% means no effect. Conditions: PathHunter PPARalpha complementation, chemiluminescence, 6 h; max response: stronger effect = higher value. The essentials: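 Chemiluminescence from complemented enzyme reported PPARalpha activation in cells after 6 hr of compound treatment at 37 C. The detection reagent was incubated for 60 min at room temperature, and compounds were scored as agonists.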

Assay [3] is described as follows: qHTS assay for small molecule agonists of the antioxidant response element (ARE) signaling pathway measured by Nrf2-dependant transcriptional activity (AID 720636; active = well fitted curve in the direction sought with a large enough effect in the repeat runs; an effect the other way counts as inactive or inconclusive;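 note: HepG2 cells with an ARE-driven luciferase reporter; % of control where 0% means no effect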). The essentials:
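First, ARE-luc HepG2 cells attached for 6 hr at 37 C in 1% dialyzed FBS medium. Next, compound or DMSO was added and incubated 16 hr. Finally, ONE-Glo reagent was added and luminescence measured after 30 min.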

Assay [4] is described as follows: qHTS assay for small molecule agonists of the antioxidant response element (ARE) signaling pathway measured by Nrf2-dependant transcriptional activity - cell viability counter screen (AID 720653; active = well fitted curve in the direction sought with a large enough effect in the repeat runs; an effect the other way counts as inactive or inconclusive; note: potency is the fitted concentration of half-maximal effect). The settings on record: ARE-bla HepG2 viability, CellTiter-Glo ATP luminescence, 16 h; max response: stronger effect = lower value. In a few lines: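 Cytotoxicity counter screen: intracellular ATP quantified by CellTiter-Glo luminescence in the same ARE-bla HepG2 plates, after 16 h compound exposure and a 2 h beta-lactamase substrate step.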

A short description of assay [5]: qHTS assay for cell viability of HEK293 cells (AID 743288). Note: potency is the fitted concentration of half-maximal effect; nearly all actives have a fitted effect of over 50% in size. The settings on record: ATP luminescence (CellTiter-Glo), 18 h; max response: stronger effect = lower value. In a few lines: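 Total intracellular ATP, measured with a luciferase-coupled reagent, indicates the number of viable HEK293 cells. Exposure to test chemicals lasts 18 h at 37 C in 1,536-well format at 2,000 cells/well.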

Assay [6] can be described thus: qHTS assay for cell viability of the p53RE-bla HCT-116 cell line (AID 743292). Note: potency is the fitted concentration of half-maximal effect; nearly all actives have a fitted effect of over 55% in size. The essentials:
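Quantitative high-throughput format: compounds in DMSO were pinned onto p53RE-bla HCT-116 cells (4,000/well) and incubated 16 h at 37 C. Total intracellular ATP, read by CellTiter-Glo luminescence, reflects viable cell number.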

Assay [7] is described as follows: qHTS Assay for Identifying Gametocytocidal Compounds (AID 743244). Note: potency is the fitted concentration of half-maximal effect. Conditions: P. falciparum 3D7 stage III-V gametocytes, alamarBlue, 72 h; max response: stronger effect = lower value. The essentials:
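Late gametocytes (III–V), P. falciparum 3D7; 72 h drug, then 24 h alamarBlue; resazurin reduction read by fluorescence.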

Assay [8] addresses DNA polymerase eta (Homo sapiens) (UniProt Q9Y253). The experiment in a line: qHTS for Inhibitors of Polymerase Eta: Confirmatory Assay for Cherry-picked Compounds (AID 720502). Note: potency is the fitted concentration of half-maximal effect. The settings on record: Pol eta primer extension, TAMRA/BHQ fluorescence, 10 min. The essentials:
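Pol eta 10 nM; substrate 50 nM final (unlabeled primer, TAMRA reporter, BHQ-2 template); preincub. 15 min RT; reads t=0 and t=10 min at ex525/em598.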

Assay [9] in a line: qHTS profiling for inhibitors of Plasmodium falciparum (3D7) proliferation (AID 743322).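 Note: infected erythrocytes exposed to compound for 72 h before lysis; 100% = DMSO vehicle wells and 0% = 0.29 µM artemisinin.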 Conditions: P. falciparum 3D7 proliferation; at 28.7 µM (top of the series) unless noted. In a few lines: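 Erythrocytes infected with P. falciparum (0.3% parasitemia, 2.5% hematocrit) incubated with compounds 72 h at 37 C, 5% CO2. Lysis with saponin/Triton buffer containing SYBR Green I, overnight at room temperature in the dark; DNA fluorescence (485/535 nm) normalised to 0.29 uM artemisinin and DMSO.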

Assay [10] is described as follows: qHTS profiling for inhibitors of Plasmodium falciparum (DD2) proliferation (AID 743323; call rule not given here). Conditions: lower = more inhibition; at 28.7 µM (top of the series) unless noted. In a few lines: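 1536-well qHTS; infected RBCs 0.3% parasitemia/2.5% Hct final; cpd 72 h 37 C 5% CO2; lysis buffer + SYBR Green I, o/n RT dark; FI 485/535; norm. to 0.29 uM artemisinin and DMSO, plate-stack corrected.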

The nature of assay [11]: qHTS profiling for inhibitors of Plasmodium falciparum (HB3) proliferation (AID 743324).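 Note: 100% = DMSO vehicle wells and 0% = artemisinin-treated control wells.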 Conditions: Plasmodium falciparum HB3 blood-stage proliferation; at 28.7 µM (top of the series) unless noted. The essentials: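 P. falciparum HB3 grown in erythrocytes (0.3% parasitemia, 2.5% hematocrit final) with compound for 72 h at 37 C, 5% CO2. Parasite DNA detected by SYBR Green after saponin/triton lysis overnight; normalized to 0.29 uM artemisinin and DMSO.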

The target of assay [12] is Cytochrome P450 3A4 (Homo sapiens) (UniProt P08684). The experiment in a line: qHTS Assay for Inhibitors and Substrates of Cytochrome P450 3A4 (AID 884). For activity change, negative = inhibition: % is set by controls: 0 for no effect and ±100 for the full control effect. Note: nearly all actives have a fitted effect of over 50% in size. Note: potency is the fitted concentration of half-maximal effect. In a few lines: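 20 nM human CYP3A4 with 25 uM Luciferin-PPXE (at KM) in 200 mM KPO4, preincubated 10 min with compound; NADPH regeneration started a 60 min RT reaction. Luciferin detected by luminescence, normalized to 57 uM ketoconazole as full inhibition.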

Assay [13] shares this target. The experiment in a line: qHTS Assay for Activators of Cytochrome P450 3A4 (AID 885). Note: nearly all actives have a fitted effect of over 65% in size. Note: potency is the fitted concentration of half-maximal effect. In a few lines:
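Steps: enzyme/substrate mix dispensed; compound added, 10 min RT; NADPH regeneration solution added, 60 min RT; luciferin detection buffer stops reaction; 20 min later luminescence measured.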

Assay [14] has as its target Cytochrome P450 2C9 (Homo sapiens) (UniProt P11712). The experiment in a line: qHTS Assay for Inhibitors and Substrates of Cytochrome P450 2C9 (AID 883). Note: % is set by controls: 0 for no effect and ±100 for the full control effect; nearly all actives have a fitted effect of over 60% in size. The essentials:
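Inhibition of CYP2C9 is scored as loss of luminescence, with 57uM sulphaphenazole defining 100% inhibition. Substrate Luciferin-H is used at 100uM, equal to its KM; enzyme at 10nM in 25mM KPO4, 60 min at 37C with NADPH regeneration.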

Assay [15] deals with Cytochrome P450 2D6 (Homo sapiens) (UniProt P10635). The experiment in a line: qHTS Assay for Inhibitors and Substrates of Cytochrome P450 2D6 (AID 891).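 Note: luciferin methyl ether substrate demethylated by CYP2D6 with NADPH regeneration; % is set by controls: 0 for no effect and ±100 for the full control effect; nearly all actives have a fitted effect of over 60% in size.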 In a few lines:
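Human CYP2D6 (5 nM) with 30 uM Luciferin-ME EGE (at Km) in 100 mM KPO4, compound preincubated 10 min, then NADPH regeneration system for 60 min at room temperature. Luciferin read by luminescence; normalized to 1.43 uM quinidine.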

The target in assay [16] is Cytochrome P450 2C19 (Homo sapiens) (UniProt P33261). The experiment in a line: qHTS Assay for Inhibitors and Substrates of Cytochrome P450 2C19 (AID 899). Note: % is set by controls: 0 for no effect and ±100 for the full control effect; nearly all actives have a fitted effect of over 60% in size. In a few lines:
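5nM enzyme + 10uM Luciferin-H EGE (=KM), 50mM KPO4; cpd pin-transferred, 10 min 37C; NADPH regen, 60 min 37C; stopped w/ luciferin detection reagent, 20 min; luminescence. Normalized to 57uM ketoconazole (AC100).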

Results filed as inconclusive are left out. Some of the results follow. Active and inactive are the calls of the source. Unless noted, calls come from the whole dose curve; as a rule, active = well fitted curve in the direction sought with a large enough effect; inconclusive = small, poorly fitted or top-dose-only effect, or another doubt; inactive = no such curve, though single readings can be large; an effect the other way counts as inactive or inconclusive.

Sequence of Cytochrome P450 2C9 (Homo sapiens) (P11712 whole entry, looked up): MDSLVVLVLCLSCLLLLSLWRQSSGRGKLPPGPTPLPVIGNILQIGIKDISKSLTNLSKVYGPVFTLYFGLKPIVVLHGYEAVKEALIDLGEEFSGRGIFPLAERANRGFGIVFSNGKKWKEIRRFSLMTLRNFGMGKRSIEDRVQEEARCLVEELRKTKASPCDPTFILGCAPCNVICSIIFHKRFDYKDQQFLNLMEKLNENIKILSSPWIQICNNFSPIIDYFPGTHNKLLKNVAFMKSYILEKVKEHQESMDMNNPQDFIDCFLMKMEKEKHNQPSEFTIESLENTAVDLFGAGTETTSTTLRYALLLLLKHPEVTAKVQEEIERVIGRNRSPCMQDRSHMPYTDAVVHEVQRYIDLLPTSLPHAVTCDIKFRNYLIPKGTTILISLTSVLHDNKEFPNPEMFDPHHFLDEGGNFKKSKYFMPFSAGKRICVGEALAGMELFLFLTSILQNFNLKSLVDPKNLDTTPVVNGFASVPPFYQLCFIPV
Sequence of Cytochrome P450 2D6 (Homo sapiens) (P10635 whole entry, looked up): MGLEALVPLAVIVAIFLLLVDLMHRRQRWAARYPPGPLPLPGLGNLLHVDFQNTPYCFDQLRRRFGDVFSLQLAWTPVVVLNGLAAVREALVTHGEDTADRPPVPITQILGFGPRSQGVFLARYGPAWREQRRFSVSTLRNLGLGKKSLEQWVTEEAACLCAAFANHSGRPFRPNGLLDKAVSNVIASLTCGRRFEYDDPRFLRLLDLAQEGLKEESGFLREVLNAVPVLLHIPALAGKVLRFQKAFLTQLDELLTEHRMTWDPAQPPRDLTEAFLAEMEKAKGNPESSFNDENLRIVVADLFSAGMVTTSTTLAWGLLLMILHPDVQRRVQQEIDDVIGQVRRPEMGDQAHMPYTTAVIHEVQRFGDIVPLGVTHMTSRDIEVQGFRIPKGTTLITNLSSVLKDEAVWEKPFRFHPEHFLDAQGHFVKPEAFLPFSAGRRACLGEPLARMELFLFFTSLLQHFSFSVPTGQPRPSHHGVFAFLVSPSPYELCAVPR
Sequence of Peroxisome proliferator-activated receptor alpha (Homo sapiens) (Q07869 whole entry, looked up): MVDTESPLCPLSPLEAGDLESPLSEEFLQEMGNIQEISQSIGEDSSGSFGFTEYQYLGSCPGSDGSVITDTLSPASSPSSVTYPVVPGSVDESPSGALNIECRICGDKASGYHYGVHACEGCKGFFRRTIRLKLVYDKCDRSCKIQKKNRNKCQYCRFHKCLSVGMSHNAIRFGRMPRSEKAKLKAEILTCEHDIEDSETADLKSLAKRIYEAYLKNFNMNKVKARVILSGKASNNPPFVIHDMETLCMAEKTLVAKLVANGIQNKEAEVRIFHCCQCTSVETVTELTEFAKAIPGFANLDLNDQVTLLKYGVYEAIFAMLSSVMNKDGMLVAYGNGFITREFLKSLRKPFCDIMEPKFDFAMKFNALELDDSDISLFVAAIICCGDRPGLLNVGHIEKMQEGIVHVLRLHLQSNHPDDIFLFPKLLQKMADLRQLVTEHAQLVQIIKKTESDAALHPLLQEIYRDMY
Sequence of DNA polymerase eta (Homo sapiens) (Q9Y253 whole entry, looked up): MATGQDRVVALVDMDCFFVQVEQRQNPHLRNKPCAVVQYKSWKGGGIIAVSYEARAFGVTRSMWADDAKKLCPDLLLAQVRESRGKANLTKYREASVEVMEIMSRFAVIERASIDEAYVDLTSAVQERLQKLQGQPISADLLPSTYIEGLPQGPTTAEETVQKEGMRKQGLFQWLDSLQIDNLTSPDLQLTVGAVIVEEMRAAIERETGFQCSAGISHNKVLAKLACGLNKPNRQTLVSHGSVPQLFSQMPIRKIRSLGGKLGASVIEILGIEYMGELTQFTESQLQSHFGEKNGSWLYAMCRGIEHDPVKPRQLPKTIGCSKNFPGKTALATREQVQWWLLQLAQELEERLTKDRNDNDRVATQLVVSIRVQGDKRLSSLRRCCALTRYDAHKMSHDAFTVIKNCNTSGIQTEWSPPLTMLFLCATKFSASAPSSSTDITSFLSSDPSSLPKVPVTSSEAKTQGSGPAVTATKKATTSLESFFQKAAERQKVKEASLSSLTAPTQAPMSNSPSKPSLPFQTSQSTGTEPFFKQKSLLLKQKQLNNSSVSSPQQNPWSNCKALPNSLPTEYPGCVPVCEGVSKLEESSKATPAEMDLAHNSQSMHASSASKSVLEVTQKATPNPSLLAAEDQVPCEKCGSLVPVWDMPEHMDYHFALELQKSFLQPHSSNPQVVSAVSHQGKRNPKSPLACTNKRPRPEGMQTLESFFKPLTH
Sequence of Cytochrome P450 2C19 (Homo sapiens) (P33261 whole entry, looked up): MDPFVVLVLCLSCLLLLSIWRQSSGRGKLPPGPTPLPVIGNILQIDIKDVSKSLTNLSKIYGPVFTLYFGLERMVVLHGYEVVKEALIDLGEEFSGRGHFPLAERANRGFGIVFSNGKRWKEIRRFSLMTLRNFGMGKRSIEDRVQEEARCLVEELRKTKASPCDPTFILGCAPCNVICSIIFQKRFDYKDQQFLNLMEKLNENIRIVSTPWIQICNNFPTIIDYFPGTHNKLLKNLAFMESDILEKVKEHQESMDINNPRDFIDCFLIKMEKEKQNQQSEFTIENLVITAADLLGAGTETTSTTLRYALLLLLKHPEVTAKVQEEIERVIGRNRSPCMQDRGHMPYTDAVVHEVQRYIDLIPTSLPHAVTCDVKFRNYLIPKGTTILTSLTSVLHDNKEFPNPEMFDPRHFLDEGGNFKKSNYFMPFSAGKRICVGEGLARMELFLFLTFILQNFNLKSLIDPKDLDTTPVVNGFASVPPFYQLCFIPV

As to `CC[C@H](C)[C@H]1O[C@]2(C=C[C@@H]1C)C[C@@H]1C[C@@H](C/C=C(\C)[C@@H](O[C@H]3C[C@H](OC)[C@@H](O[C@H]4C[C@H](OC)[C@@H](NC)[C@H](C)O4)[C@H](C)O3)[C@@H](C)/C=C/C=C3\CO[C@@H]4[C@H](O)C(C)=C[C@@H](C(=O)O1)[C@]34O)O2`, in assay [1], the activation was -12% (inactive). Further, the max response in [2] was 4.77% (inactive). The Potency result in assay [3] is “inactive”. For the same compound, the Potency in [4] is 25.1 µM (active); in [5], 50.1 µM (active); in [6], 28.2 µM (active).

As to `COC(=O)C[C@](O)(CCCC(C)(C)O)C(=O)O[C@@H]1C(OC)=CC23CCCN2CCc2cc4c(cc2[C@H]13)OCO4` (stereo partly drawn), in assay [7], the Potency is 0.0833 µM (active).

In the case of `O=C1NC(=O)N(c2ccc(F)cc2)C(=O)/C1=C/c1ccc2c(c1)CCCN2Cc1ccccc1`, the Potency in [8] is 84.9 µM (active).

For `CCCCN(CCCC)CCC(OC(=O)O[C@H]1CCC[C@]2(C1)OOC1(O2)C2CC3CC(C2)CC1C3)c1cc2c(Cl)cc(Cl)cc2c2cc(C(F)(F)F)ccc12` (stereo partly drawn), the remaining parasite growth % (stronger effect = lower value) in [9] is -0.262%. The same compound gave an activity, percent of control in [10] of 0.194%. This compound also displayed a remaining proliferation (% of control), lower = more inhibition in assay [11] of 0.0614%.

Regarding `COc1cc2c3cc1Oc1c(OC)c(OC)cc4c1[C@@H](Cc1ccc(O)c(c1)Oc1ccc(cc1)C[C@@H]3N(C)CC2)N(C)CC4`, the Potency in [12] was 20 µM (active). The Potency entry in [13] was “inactive”.

For `C[C@@]12CCC3c4ccc(O)cc4CCC3C1CCC2O` (stereo partly drawn), in assay [12], the Potency entry is “inactive”.

With `C[C@H](Br)C(=O)c1ccc2cc(Br)c3ccccc3c2c1`, the activity change, negative = inhibition in assay [14] was 58.8% [at 11.4 µM] (inactive).

`COC(=O)[C@H]1C(=O)c2ccccc2O[C@@](C(=O)OC)(c2ccccc2)[C@@H]1c1ccccc1`: in [12], the Potency was 3.98 µM (active). The activity change, positive = activation in assay [13] was -63.3% [at 11.4 µM] (inactive).

Regarding `CC[C@H](C(=O)[C@H](C)[C@H](O)[C@H](C)CCc1ccc(C)c(O)c1C(=O)O)[C@H]1O[C@](CC)([C@@H]2CC[C@@](O)(CC)[C@H](C)O2)C[C@H]1C`, in assay [12], the Potency was 7.94 µM (active).

For `CC(=O)O[C@H]1CC[C@@]2(C)[C@@H](CC[C@H]3[C@H]2CC(=O)[C@@]2(C)[C@@H]3C[C@H]3CC(C)=CC(=O)[C@H]32)C1`, the activity change, negative = inhibition in assay [12] is 295% [at 11.4 µM] (inactive). Further, in assay [13], the Potency was 2 µM (active).

Consider `Cc1[nH]cnc1CCN`, for which the Potency result in assay [12] is “inactive”.

`COc1ccc(-c2oc3cc(OC)ccc3c(=O)c2O)cc1`: the Potency in assay [12] is 12.6 µM (active). Moreover, the Potency result in assay [13] was “inactive”.

`CC(=O)OC1C[C@]2(C)C(C(C)=O)CCC2C2CCC3=CC(=O)CC[C@@]3(C)C12` (stereo partly drawn): in assay [12], the Potency is 7.94 µM (active). Besides, the Potency entry in assay [13] was “inactive”.

For `Clc1cc(Cl)c(Cl)c(Cl)c1Cl`, the Potency entry in assay [12] was “inactive”.

Take `CC1=CC[C@@H]2[C@@H](C1)c1c(O)cc(CC#CCCCNS(C)(=O)=O)cc1OC2(C)C`: the Potency in assay [12] is 2.51 µM (active). Moreover, the Potency entry in [13] is “inactive”.

With `CC1Cc2c(cnc3c2CN(C)CC3)CO1` (stereo not drawn), the activity change, negative = inhibition in assay [14] is 12.6% [at 11.4 µM] (inactive); in assay [12], -13.4% [at 11.4 µM] (inactive); in assay [15], 10.1% [at 11.4 µM] (inactive). In addition, in assay [16], the activity, negative = inhibition was 9.03% [at 11.4 µM] (inactive).

In the case of `O=C1NO[C@H]2[C@@H]1CN[C@@H]2C(=O)O`, the Potency entry in assay [12] was “inactive”.

These data come from PubChem BioAssay (NCATS).
